Test results: PubChem BioAssay (NCI)
About 83,000 compounds went through this panel and 20% of them were active in at least one assay; those are over-represented in the sample as a whole.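 Single-concentration screen, 48 h exposure, 96-well plates. Endpoint: percent growth. Below 10 = active.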 A number with no mark means an inactive call. The source made the active and inactive calls.

Tests used:
Assay in all cases: NCI-60 one-dose screen, 48 h (100 = growth as untreated, 0 = no growth, -100 = all killed)
DU-145 prostate = settings: 10 µM unless noted
K-562 leukemia = settings: 10 µM unless noted
MALME-3M melanoma = settings: 10 µM unless noted
MDA-MB-231 breast = settings: 10 µM unless noted
RXF 393 renal = settings: 10 µM unless noted
SF-268 CNS = settings: 10 µM unless noted
SF-295 CNS = settings: 10 µM unless noted
SF-539 CNS = settings: 10 µM unless noted
UACC-257 melanoma = settings: 10 µM
M14 melanoma = settings: 10 µM unless noted
HCT-15 colon = settings: 10 µM unless noted
HT29 colon = settings: 10 µM unless noted
SNB-75 CNS = settings: 10 µM unless noted
SNB-19 CNS = settings: 10 µM unless noted
U251 CNS = settings: 10 µM unless noted
PC-3 prostate = settings: 10 µM unless noted
SK-MEL-5 melanoma = settings: 10 µM unless noted
UACC-62 melanoma = settings: 10 µM unless noted
LOX IMVI melanoma = settings: 10 µM unless noted
SK-MEL-28 melanoma = settings: 10 µM unless noted

Compound	growth (DU-145 prostate)	growth (K-562 leukemia)	growth (MALME-3M melanoma)	growth (MDA-MB-231 breast)	growth (RXF 393 renal)	growth (SF-268 CNS)	growth (SF-295 CNS)	growth (SF-539 CNS)	growth (UACC-257 melanoma)	growth (M14 melanoma)	growth (HCT-15 colon)	growth (HT29 colon)	growth (SNB-75 CNS)	growth (SNB-19 CNS)	growth (U251 CNS)	growth (PC-3 prostate)	growth (SK-MEL-5 melanoma)	growth (UACC-62 melanoma)	growth (LOX IMVI melanoma)	growth (SK-MEL-28 melanoma)
CCN1CCN(c2cc(C(=O)Nc3nc4ccc(Oc5ccnc(C(=O)NC)c5)cc4s3)cc(C(F)(F)F)c2)CC1	85.8%	55.3%	75.7%	86.2%	-15.6% (active)	92.7%	83%	92.9%	94.2%	67.7%	26.9%	18.5%	88.7%	111%	76.8%	55.6%	63.6%	90.7%	34.6%	
IP(CCCCCCCCCCSc1n(Cc2ccc3ccccc3c2)c(-c2ccccc2)c(-c2ccccc2)[n+]1Cc1ccc2ccccc2c1)(c1ccccc1)(c1ccccc1)c1ccccc1	-69.6% (active)	-46.4% (active)	-70.5% (active)	-63.7% (active)	-35.6% (active)	-54.6% (active)	-77.6% (active)	-66.7% (active)	-55.8% (active)	-61.2% (active)	-68.3% (active)	-59.4% (active)	-52.6% (active)	-84.8% (active)	-68.5% (active)	-80.4% (active)	-98.3% (active)	-73.6% (active)	-78.1% (active)	-83.7% (active)
COc1ccc(-c2nc(SCC(C)C)nc(N/N=C\c3cccc([N+](=O)[O-])c3)c2C#N)cc1	70.5%	57.1%	48.1%	30.5%	18.1%	43.6%	52.7%	8.02% (active)	89%	76.9%	46.3%	49.9%	-11.2% (active)	38.6%	13%	55.2%	68.3%	75.6%		
O=C(NNc1nc2cc(F)ccc2n2cncc12)c1cnccn1	26.6%	23.9%	29.5%	34.1%	68.6%	28.3%	0.0659% (active)	30.1%	36.5%	0.271% (active)	27.9%	33.1%	75.1%	33.7%	29.8%	44.6%	-11.6% (active)	17.5%	13.7%	26%
COc1ccc(Oc2ccc(C3CC(c4cc(OC)c(OC)c(OC)c4)=NN3C(C)=O)cc2)cc1 (centres undefined)	40.4%	16.1%	33.6%	40.6%	17%	38.6%	22.5%	46.5%	40.3%	27.6%	18.5%	31.7%	46%	30.8%	24.9%	18.3%	1.54% (active)	28.9%	35.8%	43.3%
Cc1ccc(NC(=O)c2cc(/C=C/C(=O)NO)cc(C(F)(F)F)c2)cc1Nc1nccc(-c2cccnc2)n1	14.1%	5.9% (active)	-19.2% (active)	-24.7% (active)	-8.53% (active)	-3.6% (active)	-4.95% (active)	-15.2% (active)	-38.8% (active)	-20.7% (active)	55.2%	7.3% (active)	-5.81% (active)	-0.0394% (active)	-65.1% (active)	18.9%	-88% (active)	-41.3% (active)	-68.2% (active)	
N#C/C(=C\c1ccc2ccccc2c1)C(=O)Nc1sc2c(c1C#N)CCC2	103%	96.2%	116%	98.1%	107%	103%	95.3%	102%	108%	106%	99%	121%	102%	98.9%	99%	98.1%	98%	90.3%	95.6%	113%
CC(=O)Nc1ccc(NC(=O)Nc2cccc(-c3nc(-c4ccc(NC(=O)c5cccnc5)cc4Cl)no3)c2)cc1C(F)(F)F	-13.9% (active)	-1.38% (active)	-84.9% (active)	-60.3% (active)	-79.5% (active)	-33.1% (active)	-69.6% (active)	-87.6% (active)	-43.7% (active)	-58.7% (active)	25.7%	-41% (active)	-64.1% (active)	-12.2% (active)	-56.1% (active)	-61.4% (active)	-88.2% (active)	-81.6% (active)	-91.9% (active)	
CCCCCCNC(=O)Oc1ccc(/C(=C(\C)c2ccc(Cl)cc2)c2ccc(OCCN(C)C)cc2)cc1	83.4%	4.21% (active)	-33.7% (active)	58.5%	46%	65.4%	84.8%	42%	18.9%	3.61% (active)	7.58% (active)	5.99% (active)	75.8%	60.8%	46%	56%	47.9%	84.7%	-67.8% (active)	75%
Cc1nn(-c2ccccc2)c2nc(CCl)[nH]c(=O)c12	83.6%	19.2%	103%	88.4%	99.2%	106%	109%	36.9%	97.9%	99%	90.6%	106%	93.9%	89.4%	101%	102%	98.7%	96.2%	2.09% (active)	110%
CCCCCCNC(=O)Oc1ccc(/C(=C(/C)c2ccc(OC)cc2)c2ccc(OCCN3CCCC3)cc2)cc1	91.6%	6.93% (active)	-13.6% (active)	65.7%	61.9%	83.6%	46.8%	37.7%	2.85% (active)	-35.5% (active)	17.3%	13.9%	85.5%	72.2%	58.6%	67.7%	53.7%	74.2%	-39.1% (active)	
O=C1[C@@H]2Cc3c([nH]c4ccccc34)[C@H](c3c(Cl)cccc3Cl)N2C(=O)CN1C1CCN(Cc2ccccc2)CC1	31.6%	-8.4% (active)	44.9%	55.4%	55.9%	52.5%	-79.4% (active)	70.3%	46.4%	23.3%	-25.7% (active)	2.12% (active)	62%	61.8%	38.9%	41.8%	45.2%	90.2%	-80% (active)	14.6%
CC1CCc2c(sc3nc(SCC(=O)N/N=C/c4cccc(O)c4O)n(-c4ccccc4)c(=O)c23)C1 (centres undefined)	74.7%	77.6%	95.1%	84.6%	-2.02% (active)	105%	86.7%	94.7%	100%	84.4%	85.6%	105%	99.2%	98.1%	90.9%	76.8%	94.1%	84%	60.4%	78.4%
CC1=C2C(=C[C@@](C)(COS(N)(=O)=O)[C@@H]2O)C(=O)[C@](C)(O)C12CC2	15.3%	97.2%	88.3%	83%	-30.2% (active)	32.2%	20.5%	64.9%	89.3%	76.7%	67.6%	56.8%	72.6%	72.4%	71.8%	58.5%	89.5%	62.1%	77%	87.6%
